In PubChem BioAssay (Tox21):
The source made the active and inactive calls. The call rests on the fitted dose curve; in most records, active means well fitted inhibition curve with a large enough effect in the repeat runs (not every such curve was filed as active); inconclusive means weak or mixed curves; inactive means flat fitted curve, though single readings scatter.

What follows are molecules tested against Thyrotropin-releasing hormone receptor (Homo sapiens) (UniProt P34981) (assay: qHTS assay to identify small molecule antagonists of the thyrotropin-releasing hormone receptor (TRHR) signaling pathway (AID 1346877)). Settings: TRHR-HEK293, TRH-induced calcium fluorescence, antagonist mode; series mostly up to 51.3 µM.
Description: National Center for Advancing Translational Sciences [NCATS]
NIH Chemical Genomics Center [NCGC]
U.S. Environmental Protection Agency [EPA]
National Institutes of Environmental Health Sciences [NIEHS]
National Toxicology Program [NTP]
U.S. Food and Drug Administration [FDA]
Thyrotropin-releasing hormone (TRH) receptor (TRHR) is a G-protein-coupled receptor which binds the tripeptide thyrotropin releasing hormone. TRHR is found in the brain and, when bound by TRH, acts (through phospholipase C) to increase intracellular inositol trisphosphate. It plays a crucial role in the anterior pituitary where it controls the synthesis and secretion of thyroid stimulating hormone and prolactin. The TRHR-Hek293 assay is a cell-based assay, and it has the potential to screen G protein-coupled receptors. A compound/drug can either activate (agonist) or suppress (antagonist) GPCRs that can be monitored by levels of intracellular calcium. In this assay, the Tox21 10K compound library was screened to identify potential TRHR antagonists.
Tox21 Assay Protocol Summary:
The TRHR-Hek293 cells were dispensed at 1500cells/4uL/well in 1536-well black-clear bottom plates using a Multidrop dispenser. After the assay plates were incubated at a 37 C/5% CO2 incubator for 18 hours, 4 uL of Dye-Loading Solution was added to each well. The plates were incubated at 37 C for 2 hours. For agonist mode, 23 nL of compounds dissolved in DMSO, positive controls or DMSO only was transferred to the assay plate by a pin tool. The fluorescence intensity in the plates was measured using FDSS 7000EX kinetic plate reader for 3 min at 1 sec intervals. For antagonist mode, 23 nL of compounds dissolved in DMSO, positive controls or DMSO only was transferred to the assay plate by a pin tool. After 5 min incubation at room temperature, 1 uL of TRH was added on the top of the cell/compound mixtures to achieve a final agonist concentration of 1 nM. The fluorescence intensity in the plates was measured using FDSS 7000EX kinetic plate reader for 3 min at 1 sec intervals. Each test compound was measured at 15 concentrations and in triplicates.

Thyrotropin-releasing hormone receptor (Homo sapiens), sequence (P34981 whole entry, looked up): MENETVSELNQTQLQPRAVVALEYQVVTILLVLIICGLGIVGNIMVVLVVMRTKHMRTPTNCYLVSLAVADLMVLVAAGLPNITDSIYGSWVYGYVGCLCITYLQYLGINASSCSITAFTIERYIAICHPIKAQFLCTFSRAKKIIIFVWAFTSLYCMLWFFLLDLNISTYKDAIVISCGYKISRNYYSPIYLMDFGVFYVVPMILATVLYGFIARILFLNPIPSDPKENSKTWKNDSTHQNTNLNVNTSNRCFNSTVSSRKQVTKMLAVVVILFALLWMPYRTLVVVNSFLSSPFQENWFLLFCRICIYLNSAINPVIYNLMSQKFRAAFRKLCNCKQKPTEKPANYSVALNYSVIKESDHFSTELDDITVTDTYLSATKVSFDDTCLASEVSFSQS

Row | Compound | outcome
1 | CC1Cc2ccccc2N1NC(=O)c1ccc(Cl)c(S(N)(=O)=O)c1 (stereo not given) | inactive
2 | CCCCCCCCCC(=O)O | inactive
3 | CC#C[C@]1(O)CC[C@H]2[C@@H]3CCC4=CC(=O)CCC4=C3[C@@H](c3ccc(N(C)C)cc3)C[C@@]21C | inactive
4 | Oc1ccc2ccccc2c1N=Nc1ccccc1 | inactive
5 | O=S(=O)(O)c1cc(S(=O)(=O)O)c2c(N=Nc3ccccc3)c(O)ccc2c1 | inactive
6 | CC(=O)[C@@]1(O)CC[C@H]2[C@@H]3CCC4=CC(=O)CC[C@]4(C)[C@H]3CC[C@@]21C | inactive
7 | c1ccc2ccccc2c1 | inactive
8 | CC(C)(C)C1CCC(O)CC1 (stereo not given) | inactive
9 | S=c1nc[nH]c2nc[nH]c12 | inactive
10 | NCc1cccc(CN)c1 | inactive
11 | O=C1O[C@H](CO)[C@@H](O)[C@H](O)[C@H]1O | inactive
12 | C=C1C2CCC(C2)C1(C)C (stereo not given) | inactive
13 | CCC(C)C=O (stereo not given) | inactive
14 | CCCCCCC(C)(C)S | inactive
15 | CC1(C)CC(N=C=O)CC(C)(CN=C=O)C1 (stereo not given) | inactive
16 | CCCCCCCCCCCCN | inactive
17 | CCCCC(CC)COC(C)=O (stereo not given) | inactive
18 | O=C(Cl)c1c(Cl)c(Cl)c(C(=O)Cl)c(Cl)c1Cl | inactive
19 | CCCCC(CC)COC(=O)/C=C\C(=O)OCC(CC)CCCC (stereo not given) | inactive
20 | CC(=O)Nc1ccc(C(=O)O)cc1 | inactive

Row | Compound | outcome
21 | CCCCCCCCC | inactive
22 | C=CC(=O)OCCCCCCCC(C)C | inactive
23 | OCC#CCO | inactive
24 | CN(C)c1cccc(O)c1 | inactive
25 | CCc1ccccc1O | inactive
26 | O=Nc1ccc(O)cc1 | inactive
27 | O=C(Oc1ccccc1)c1ccc(O)cc1 | inactive
28 | Cc1cc(O)c2c(c1)C(=O)c1cc(O)cc(O)c1C2=O | inactive
29 | CC1=C(/C=C/C(C)=C/C=C/C(C)=C/CO)C(C)(C)CCC1 | inactive
30 | c1ccc2[nH]cnc2c1 | inactive
31 | CC1(C)O[C@@H]2C[C@H]3[C@@H]4C[C@H](F)C5=CC(=O)CC[C@]5(C)[C@H]4[C@@H](O)C[C@]3(C)[C@]2(C(=O)CO)O1 | inactive
32 | CCCCNC(N)=O | inactive
33 | CC(C)n1c(/C=C/[C@@H](O)C[C@@H](O)CC(=O)O)c(-c2ccc(F)cc2)c2ccccc21 | inactive
34 | Oc1c(Cl)cc(Cl)c(Cl)c1Cl | inactive
35 | CCCCC(CC)COC(=O)CCCCCCCC(=O)OCC(CC)CCCC (stereo not given) | inactive
36 | O=C(O)c1cc(-c2ccccc2)nc2ccccc12 | inactive
37 | O=[N+]([O-])C(CO)(CO)CO | inactive
38 | CCCCCCCCCCCCOCC1CO1 (stereo not given) | inactive
39 | CN(C)c1ccc(C(=N)c2ccc(N(C)C)cc2)cc1 | inactive
40 | Cc1ccc(N)c(S(=O)(=O)O)c1 | inactive
